In PubChem BioAssay (NCATS):
Records with an inconclusive call do not appear. Calls of active or inactive are those of the source. Unless noted, the call rests on the fitted dose curve; in most records, active means well fitted inhibition curve with a large enough effect; inconclusive means small, poorly fitted or top-dose-only effect; inactive means no such curve, though single readings can be large or run the other way.

Legend:
[1] = qHTS profiling of the MIPE4 collection as inhibitors of Plasmodium falciparum (HB3) proliferation (AID 743347; call rule not given here;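 further: plate controls were DMSO vehicle wells for no effect and artemisinin wells for full effect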); details: P. falciparum HB3 in erythrocytes, SYBR Green DNA, 72 h; at 28.5 µM (top of the series) unless noted
Summary of the method: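 Parasite DNA was quantified by SYBR Green I fluorescence (ex 485, em 535 nm) after overnight lysis in saponin/Triton buffer at room temperature. Cultures at 0.3% parasitemia and 2.5% hematocrit were first exposed to compound for 72 h at 37 C; signals were normalised to artemisinin (0.29 uM) and vehicle wells.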

[2] = High-throughput drug toxicity screening in the BPDCN cell line Gen2.2 (AID 1224824; call rule not given here;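 further: cells exposed to compounds for 48 h before reading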); details: Gen2.2 BPDCN cells; at 45.8 µM (top of the series) unless noted
Summary of the method: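 Gen2.2 cells, 500 per well in phenol red-free RPMI with 10% FBS, exposed to compounds 48 h at 37 C, 5% CO2; viability by CellTiter-Glo luminescence. Percent activity scaled to DMSO (100%) and 9.2 uM bortezomib final (0%).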

[3] = High-throughput drug toxicity screening in the BPDCN cell line Cal-1 (AID 1224825; call rule not given here); details: Cal-1 BPDCN cell viability, qHTS; at 45.8 µM (top of the series) unless noted
Summary of the method: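 CellTiter-Glo luminescence after 48 h compound exposure; percent activity scaled with DMSO as 100% and bortezomib (9.2 uM final) as 0%. Cal-1 cells seeded at 500/well in RPMI, 10% FBS, no phenol red.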

[4] = qHTS assay for measurement of the activity of small molecule inhibitors on Zika virus induced Caspase-3 activity in human iPSC derived neural progenitor cells (hNPCs) (AID 1224857); further: % of control where 0% means no effect; nearly all actives have a fitted effect of over 65% in size
Summary of the method: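 hNPCs seeded 350 cells/well, cultured 16–20 h; compounds added 1 h before ZIKV (2 FFU/cell), 37 C 6 h. Caspase-Glo 3/7 luminescence after 30 min RT; % inhibition from induction scaled to uninfected (0%) and infected (100%) wells.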

[5] = qHTS assay for measurement of the activity of small molecule inhibitors on Zika virus induced Caspase-3 activity in human astrocytoma cells (AID 1224859);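 further: plate controls were ZIKV-infected untreated cells for no effect and uninfected cells for full effect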
Summary of the method: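 Luminescence read-out (Caspase-Glo 3/7, 30 min RT) of caspase activity in SNB-19 cells infected 6 h with ZIKV, 2 FFU/cell, after 1 h compound pretreatment; % inhibition from induction normalised to uninfected (0%) and infected (100%) wells.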

[6] = qHTS Screen of the MIPE 4.0 Collection Against Ewings Sarcoma (RDES) (AID 1259252); further: nearly all actives have a fitted effect of over 35% in size; further: potency means the concentration at half of the fitted maximal effect
Summary of the method: (§1)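 Viability screen: 48 h incubation at 37C, 95% humidity, 5% CO2 with serially titrated compound, followed by CellTiter-Glo readout.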

[7] = qHTS Screen of the MIPE 4.0 Collection Against Ewings Sarcoma (TC71) (AID 1259253); further: nearly all actives have a fitted effect of over 40% in size; further: potency means the concentration at half of the fitted maximal effect
Summary of the method: as §1

[8] = qHTS Screen of the MIPE 4.0 Collection Against Ewings Sarcoma (EW8) (AID 1259255); further: nearly all actives have a fitted effect of over 35% in size; further: potency means the concentration at half of the fitted maximal effect;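 on viability: 100% = DMSO-treated cells and 0% = medium-only wells without cells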
Summary of the method: as §1

[9] = qHTS Screen of the MIPE 4.0 Collection Against Ewings Sarcoma (TC32) (AID 1259256); further: nearly all actives have a fitted effect of over 45% in size; further: potency means the concentration at half of the fitted maximal effect
Summary of the method: as §1

Row | Structure (SMILES) | growth, % of control [1] | cell viability, % of control (lower = more cytotoxic) [2] | viability (% of control) [3] | Potency [4] | Potency [5] | Potency [6] | Potency [7] | Potency [8] | Potency [9]
1 | C=C1CCC2[C@](C)(CO)C(O)CC[C@]2(C)C1CC=C1C(=O)OCC1O (stereo partly drawn) | 46.9% [at 57.5 µM] | 83.8% [at 92.2 µM] | 110% [at 92.2 µM] | inactive | inactive | inactive | inactive | inactive | inactive
2 | CCNC(=O)c1cc2c(-c3cc(OCCN4CCCC4)c(Cl)cc3Cl)nc(N)nc2s1 | 5.43% | 13.8% | 13.8% | inactive | inactive | 1.18 µM (active) | 1.32 µM (active) | 1.18 µM (active) | 0.59 µM (active)
3 | N#CC(=C(N)Sc1ccc(N)cc1)c1ccccc1C(F)(F)F | 7.78% | 7.44% | 57.2% | inactive | inactive | 5.9 µM (active) | 10.5 µM (active) | 3.32 µM (active) | 5.26 µM (active)
4 | CC[C@H](CC[C@@H](C)[C@H]1CC[C@H]2[C@@H]3CC=C4C[C@@H](O)CC[C@]4(C)[C@@H]3CC[C@]12C)C(C)C | 100% | 114% | 107% | inactive | inactive | inactive | inactive | inactive | inactive
5 | N=c1ccn2c(n1)O[C@H]1[C@@H](O)[C@@H](CO)O[C@H]12 | 73.8% | 70.9% | 11.2% | inactive | inactive | 0.332 µM (active) | 0.662 µM (active) | 1.05 µM (active) | 0.372 µM (active)
6 | C=CCNc1c(O)cc2c(O)c1C[C@@H](C)C[C@H](OC)[C@@H](O)[C@@H](C)C=C(C)[C@H](OC(N)=O)[C@@H](OC)C=CC=C(C)C(=O)N2 | 8.78% | 5.31% | 6.05% | inactive | inactive | 2.64 µM (active) | 2.35 µM (active) | 5.9 µM (active) | 0.264 µM (active)
7 | CC(C)(N)c1ccc(-c2nc3ccccc3nc2-c2ccccc2)cc1 | 18.5% | 8.3% | 4.03% | inactive | inactive | 26.4 µM (active) | 26.4 µM (active) | 20.9 µM (active) | 23.5 µM (active)
8 | CCN(CC)CCNC(=O)c1c(C)[nH]c(C=C2C(=O)Nc3ccc(F)cc32)c1C | 5.65% [at 57.5 µM] | 7.6% [at 92.2 µM] | 4.58% [at 92.2 µM] | inactive | inactive | 9.59 µM (active) | 13.6 µM (active) | 4.29 µM (active) | 10.8 µM (active)
9 | COc1cc(OC)cc(-c2ccc3ncc4ccc(=O)n(-c5ccc(N6CCNCC6)c(C(F)(F)F)c5)c4c3c2)c1 | 9.36% | 13.6% | 5.34% | inactive | inactive | 2.96 µM (active) | 2.64 µM (active) | 4.18 µM (active) | 3.32 µM (active)
10 | Cn1cc(C2=C(c3c4n(c5ccccc35)CCC(CN)C4)C(=O)NC2=O)c2ccccc21 (stereo not drawn) | 3.72% | 3.32% | 2.84% | inactive | inactive | 16.6 µM (active) | 16.6 µM (active) | 18.7 µM (active) | 20.9 µM (active)
11 | CCOC(=O)[C@@H](N)Cc1ccc(-c2cc(O[C@H](c3ccc(Cl)cc3-n3ccc(C)n3)C(F)(F)F)nc(N)n2)cc1 | 15.8% | 10.1% | 16.2% | inactive | inactive | 26.4 µM (active) | 23.5 µM (active) | 26.4 µM (active) | 20.9 µM (active)
12 | Cc1cnc(NC(=O)Nc2cc(Br)c(C)cc2OC[C@@H]2CNCCO2)cn1 | 2.97% | 20.9% | 7.84% | inactive | inactive | 2.35 µM (active) | 0.59 µM (active) | 0.833 µM (active) | 0.59 µM (active)
